Data published in the supplement of paper PMC6555819.

Assays:
Assay in all cases: PBM binding z-score (relative to random genomic background probes); higher = stronger binding; sequences stand for … in GC…GCGATTGACAGCGTAGAATGAAGG
[1] = test system: FXR:RXRa (NR concentration 270 nM, RXRa partner concentration 90 nM)
Procedure, shortened: (§1)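 Custom Agilent 4×180K protein-binding microarrays carried double-stranded probes. Their 34-nt variable regions held direct-repeat seeds, single-nucleotide variants, half-site ablations and random human genomic background sequences. Arrays were incubated 1 h with ligand-free nuclear receptor dimers in PBS pH 7.4, 2% milk, 0.02% Triton X-100, 1 mM DTT, 0.2 mg/mL BSA and 0.4 mg/ml salmon testes DNA. Antibodies against each partner (one per run) detected binding, and scanned fluorescence was regression-normalized. Binding z-scores use random background probes as reference.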

[2] = test system: LXRa:RXRa (NR concentration 270 nM, RXRa partner concentration 90 nM)
Procedure, shortened: as §1

[3] = test system: LXRa homodimer (NR concentration 270 nM)
Procedure, shortened: as §1

[4] = test system: LXRb:RXRa (NR concentration 270 nM, RXRa partner concentration 90 nM)
Procedure, shortened: as §1

[5] = test system: LXRb homodimer (NR concentration 270 nM)
Procedure, shortened: as §1

[6] = test system: PPARa:RXRa (NR concentration 270 nM, RXRa partner concentration 90 nM)
Procedure, shortened: as §1

[7] = test system: PPARg:RXRa (NR concentration 180 nM, RXRa partner concentration 90 nM)
Procedure, shortened: as §1

[8] = test system: PPARg:RXRa 270nM:90nM, anti-RXR (NR concentration 270 nM, RXRa partner concentration 90 nM)
Procedure, shortened: as §1

[9] = test system: PPARg:RXRa 30nM:10nM, anti-RXR (NR concentration 30 nM, RXRa partner concentration 10 nM)
Procedure, shortened: as §1

[10] = test system: PPARg:RXRa 90nM:30nM, anti-RXR (NR concentration 90 nM, RXRa partner concentration 30 nM)
Procedure, shortened: as §1

Sequence	PBM binding z-score [1]	PBM binding z-score [2]	PBM binding z-score [3]	PBM binding z-score [4]	PBM binding z-score [5]	PBM binding z-score [6]	PBM binding z-score [7]	PBM binding z-score [8]	PBM binding z-score [9]	PBM binding z-score [10]
CCGCCTGGGGCATAAGGTTACCATAAGCCAGCCC	0.396	2.13	-0.0987	0.843	-1.3	1.3	0.507	0.996	-0.661	0.461
ATCGAAAGTTCGACGAGGTGAGTATACACCGTTT	0.939	0.833	-0.161	0.494	0.233	1.18	0.693	0.561	0.0902	0.117
CAAACTAGGTCACCGGAAGGTCTAAGTCCGCATG	3.99	3.38	0.494	2.73	0.609	5.3	8.5	7.22	4.98	6.82
AATCCAGGGTCACTAGGCCAGAGTAGGTACGAAT	5.69	4.8	0.376	3.92	0.621	5.78	7.8	6.61	3.93	5.73
GATACAGGGCCAGCTAGAGGCCAGAGTATGGAAA	-0.612	-0.872	-0.883	-1.08	-1.43	-0.738	0.208	-0.6	-0.543	-0.645
TCATATAGGTAAATGCTAGGTGAAAGTACGATCT	1.24	0.992	0.296	0.731	0.0256	1.6	1.69	2.52	3.66	3.19
GCGACTGGGGCAAAGCGGGTTACCATAAGGTTGG	0.373	-0.0696	-0.512	0.27	-0.709	1.42	1.15	1.47	-0.245	0.845
CCTCGGAGGACAGAAGGACAGAGCTGTCCGCTTT	-0.348	-0.559	-0.63	-0.942	-0.907	-0.733	-0.176	-0.854	-1.07	-0.86
TCATATAGGTAAATGCTAGGGGAAAGTCCGATCT	0.958	0.949	0.455	0.865	0.134	1.21	0.788	2.13	3.88	3.25
CGTCCAAGGTCAGAGAGGTCAGCGAATGCCGAGT	6.38	5.44	3.27	4.32	0.249	5.09	4	4.67	0.981	3.07
ACCTCTAGGTAACAAGTTCAGTGAAAGAGAGGAC	0.245	0.295	0.188	0.426	-0.0173	1.02	1.18	1.5	0.452	1.29
CCTACTGGGCCAAGGTGATTGATCAGTCAAAGCA	-0.711	-0.732	-0.784	-0.722	-1.14	0.274	1.29	2.08	0.0836	1.45
ACTATTAGTTGTCTTAGGGCAACCGATACGACGC	0.119	0.0228	0.27	0.0317	0.936	-0.245	0.651	0.232	0.276	0.044
TCAGACGGGTGAAGGTAACTCAGGTACGCAGTCG	0.211	1.12	-0.137	0.138	-0.885	1.02	0.625	1.66	2.83	2.17
CAAACTAGGTCTCCGGAAGGTCAAAGTCCGCATG	2.65	3.15	2.79	3.25	0.445	3.75	2.85	3.29	0.811	2.34
CGCCCAAGGTCAGAGAGGTCAGTGAATGCCGAGT	6.04	4.89	3.24	4.24	-0.135	4.86	3.1	4.03	0.767	2.55
CCTTACGGGTCACTCACAGGTTATAGCATTTGGA	4.95	4.32	0.653	3.67	0.243	5.1	4.15	3.82	1.29	2.78
TCTTGTAGATCAATAGAGGTTAAGACAGTGCGCT	0.684	3.16	0.434	1.56	0.045	1.98	0.205	1.48	2.9	2.34
CGTCCATGGTCAAAGGTCAGTGAAGAGATGACGG	3.85	3.63	0.607	3.29	0.097	4.92	7.27	7.01	5.64	7.4
GCATATAGGTAATACAAGGTGAAAGACCGATTGT	1.32	2.31	0.0608	0.571	-0.236	1.46	1.65	1.57	0.368	0.978
CGTCAAAGTTCAAGGGAACGTAACAGAAAGCAGC	6.3	5.44	2.42	3.12	0.895	4.42	3.85	4.64	1.76	3.48
ACTAGCACGCCAAGGGTCACTCAAGATTAGTCCG	2.79	3.15	0.382	3.1	-0.324	3.64	2.48	3.7	1.47	3.3
TCTATTAGTTGATTAGGGCTACCGAAACAGCGGA	0.263	0.345	-0.0589	0.351	0.304	0.505	0.0193	2.26	3.84	2.98
GGAACGAGGGCATTCGAGTTGTTAGCATGGCGAT	0.97	0.548	-0.561	-0.135	-0.712	1.18	0.562	0.571	-0.377	0.0631
GTACCAAGGTGAATAGGTCGTTCATGAGTAGGCG	0.8	1.02	0.137	0.601	-0.594	2.17	1.4	1.69	0.0443	0.958

Sequence	PBM binding z-score [1]	PBM binding z-score [2]	PBM binding z-score [3]	PBM binding z-score [4]	PBM binding z-score [5]	PBM binding z-score [6]	PBM binding z-score [7]	PBM binding z-score [8]	PBM binding z-score [9]	PBM binding z-score [10]
TCATATAGGTAAATGCTAGGTGAAAGTTCGATCT	1.23	1.18	0.931	1.27	-0.0844	2.74	3.2	4.57	4.77	4.78
GCAGACAGGTGAAACGCAGGTAACCCAGGGTGGC	-0.174	-0.00229	-0.737	-0.377	-1.23	0.855	0.586	-0.135	-0.728	-0.633
ACTAGCAGCCCAAGTTTGGGTCACTCAAACAAAG	-0.21	-0.0985	-0.387	0.667	-0.605	0.976	-0.169	0.0773	-0.863	-0.372
CCTCGGAGGACACAAGGTCAGAGCTGTCCGCTTT	1.95	2.18	0.422	1.25	-0.693	2.17	0.424	1.15	-0.626	0.468
TCTTGTACATCAATAGAGGTTAAGAAAGTGCGCT	0.725	3.49	0.473	1.79	0.532	1.82	0.201	1.72	3.01	2.08
CAAACTAGGTCACATAGGTCAAAGTCCGTGCGTA	6.12	5.33	4.86	5.05	1.48	5.74	9.47	7.44	6.05	7.51
CGTCCAAGGTGATAGGAGGTCAGTGAAGACAGAT	1.74	2.85	0.6	1.86	-0.299	2.71	1.06	1.49	0.0813	0.512
ATATGTAGGTTATCCGGTCATTCAGTTTGCGCAT	1.83	2.69	4.12	1.78	1.15	3.71	5.51	5.16	2.68	4.49
GCGACTGGGGCATCAGCAGGTTACCCTAACTTAA	-0.187	-0.0714	-0.26	0.646	-1.16	1.32	0.617	0.949	-0.87	0.118
TCGAGTAGGCTAGTCGGGGCATTCAGCCAACATA	-0.433	-0.611	-0.763	-0.579	-1.53	-0.209	-0.351	0.0773	0.911	0.101
CCTAGCAGGCCAGGGTGACTCAAGCATTTCGCTT	-0.306	-0.411	-0.589	-0.526	-1.43	0.023	-0.26	-0.0399	-0.987	-0.126
ATCTCTAGGTAACCAAGATCAGTGAATGCCGAAC	0.221	0.126	0.199	0.274	0.276	0.613	0.694	0.588	0.161	0.426
CGTCCAAGGTCAAGGTCAGTAAAAGAGACTCGAA	7.33	5.66	1.22	4.68	0.908	5.72	6.21	5.92	2.62	4.87
TCTATTGGTTGATTAGGGCAACCGAAACAGCGGA	0.575	0.37	-0.105	0.525	0.775	0.817	0.0989	1.86	3.2	2.59
ATGTCTAGGTAACCAAGTTCAGTGAATGCCGAAC	0.425	0.708	0.547	0.184	0.286	1.08	0.622	0.664	-0.0406	0.432
ATATGTAGGTTTGCTGGGGTCATTCAGACTAGGC	3.58	3.85	1.58	4.47	1.4	4.53	2.69	3.1	0.969	2.19
CTTACAGGGTCAGCTAGGCCAGAGTAGGGACGGC	4.5	2.83	-0.519	2.04	-0.147	4.25	2.76	3.24	0.782	2.02
CCCACTGGGGCAGAAAGGTTACCATACCATCCGG	0.135	0.483	-0.148	0.675	-0.892	2.12	2.04	2.59	0.549	2.22
CCTTACGGGTCACTGCAGGTTATAGCATCGGAGT	5.36	7.22	1.13	5.01	0.0222	4.88	3.68	4.35	1.16	3.15
CTACCAAGGTGAACAAGGTAGTTGATTACTATTC	0.29	0.269	-0.28	0.647	-0.774	1.19	0.675	0.808	0.0377	0.215
GCTGCTAGGTCAACTGACGGTCAGCTAAAGCTCG	4.79	3.96	1.36	2.5	0.152	3.92	2.88	3.37	0.824	2.14
CGTCCAAGTTCAAAGGTCAGTGAAGAGATGACGG	6.81	5.86	2.94	4.98	1.4	5.95	6.58	6.54	4.28	6.22
GCCGACAGGTGAAACGCAGGTAACTCAGGGTGGC	-0.479	0.0317	-0.662	-0.204	-1.11	0.797	0.421	-0.333	-0.664	-0.468
AGAATGAGGCTATACGTAGATCAGGGAAGAAAGT	-0.393	-0.526	-0.213	-0.708	-0.243	0.0162	0.801	0.267	0.101	0.251
